This is a sample that favours compounds with a hit; in the whole collection about 8% have one here.
Lassa entry inh: blocks Lassa virus binding to or entry into cells. Lassa virus pseudotype entry inhibition, cell reporter. Potency, µM (highest dose often 37.9 µM), for inactives: at the top dose activity change, negative = inhibition, usual class: inhibitors. 300,000 tested, 1.2% active; calls by dose curve; tested in HEK293 cells; note: potency is the fitted concentration of half-maximal effect; % is set by controls: 0 for no effect and ±100 for the full control effect; nearly all actives have a fitted effect of over 50% in size
FMDV inh: blocks foot and mouth disease virus. FMDV antiviral cell-based qHTS. Potency, µM (series often up to 57.9 µM), for the others: at the top dose activity change, negative = inhibition, actives largely listed as inhibitors. 410,000 tested, 1.2% active. AID 1159524; calls by dose curve; tested in HEK293T cells; note: read-out not given here; potency is the fitted concentration of half-maximal effect; % is set by controls: 0 for no effect and ±100 for the full control effect; nearly all actives have a fitted effect of over 45% in size
MARV entry inh: Marburg virus entry inhibition. Potency, µM (series often up to 37.8 µM), for inactives: top-dose activity change, negative = inhibition, actives largely listed as inhibitors. Marburg virus pseudotyped entry inhibition, cell reporter. 300,000 tested, 1.8% active. AID 540276; calls by dose curve; tested in HEK293 cells; note: potency is the fitted concentration of half-maximal effect; % is set by controls: 0 for no effect and ±100 for the full control effect
HCMV antiviral: inhibitors of human cytomegalovirus; 410,000 tested, 4.5% active; HFF cells, HCMV-luciferase reporter, 72 h; hits give low values; activity change, negative = inhibition, % at 57.5 µM; in the data active = activity change below about -60%; inconclusive = no clear call, values can overlap the other calls; inactive = above about -39%; note: % is set by controls: 0 for no effect and ±100 for the full control effect
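Steps: HFFs plated, 16 h 37C; compounds added; HCMV-luciferase added to MOI 1 PFU/cell; 72 h 37C; OneGlo reagent, 5 min room temperature; luminescence read, normalized to controls.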
HCV inh: inhibitors of hepatitis C virus infection | AID 651820 | 340,000 tested, 3.4% active | Huh7.5.1 HCVcc-Cre infection, luciferase reporter, 44 h | Potency, µM (titrated, usually from 41.8 µM), for the others: at the highest dose activity change, negative = inhibition, usual class: inhibitors; active = well fitted inhibition curve with a large enough effect; inconclusive = small, poorly fitted or top-dose-only effect, or another doubt; inactive = no such curve, though single readings can be large or run the other way; note: potency is the fitted concentration of half-maximal effect; % is set by controls: 0 for no effect and ±100 for the full control effect
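Whole-lifecycle infectious HCVcc-Cre system; cells 1,000/well, compound then virus (~0.5 moi) added 4 h after plating, 44 h culture. Luciferase read 15 sec following 15 min substrate incubation, room temp.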
SARS PLP yeast: blocks SARS-CoV papain-like protease in a yeast assay | 330,000 tested, 0.19% active | Potency, µM (titrated, usually from 32.9 µM), for inactives: top-dose activity, positive = growth rescue, most hits filed as activators | S. cerevisiae expressing SARS-CoV PLpro, growth rescue | AID 485353; calls by dose curve; note: potency is the fitted concentration of half-maximal effect; 0% is about no effect; nearly all actives have a fitted effect of over 55% in size
* hit, by the source's call; [ ] = dose if it differs, or a comment.

`COC(=O)c1ccc2c(=O)n(CCCCCC(=O)N3CCN(c4ccccc4)CC3)c(=O)[nH]c2c1` gave Lassa entry inh inconclusive, FMDV inh 11.2µM*, MARV entry inh inconclusive, HCMV antiviral -29.1, HCV inh 10µM* and SARS PLP yeast 4.7%.
Screening COc1ccc(CNCc2c(C(=O)O)c(C)n(Cc3ccccc3C)c2C)cc1OC returned Lassa entry inh -4.9%[46.1 µM], FMDV inh 12.8%, MARV entry inh -16.0%[46.1 µM] and HCMV antiviral 2.3.
Screening CS(=O)(=O)c1cc([N+](=O)[O-])c(Sc2nc3ccccc3[nH]2)c([N+](=O)[O-])c1 returned Lassa entry inh 19.6%, FMDV inh inconclusive, MARV entry inh 13µM*, HCMV antiviral 23.0, HCV inh inconclusive and SARS PLP yeast -7.4%.
C=C1c2c(Cl)ccc(O)c2C(O)=C2C(=O)[C@@]3(O)C(O)=C(C(N)=O)C(=O)[C@@H](N(C)C)[C@@H]3[C@@H](O)[C@H]12 was read as Lassa entry inh inconclusive and MARV entry inh -31.4%.
Screening Cc1ccc(CNc2cc(-c3nn4c(C)nnc4s3)ccc2C)s1 returned Lassa entry inh -28.6%, FMDV inh -20.7%, MARV entry inh inconclusive, HCMV antiviral 89.1, HCV inh inconclusive and SARS PLP yeast -8.1%.
COc1cccc(N2CC(NC(=O)c3cc(Cl)ccc3OC)CC2=O)c1 (stereo not given) was read as Lassa entry inh 19.8%[46.1 µM], FMDV inh -6.2% and HCMV antiviral 15.5.
For O=C(Cc1ccc(Br)cc1)NC1CCCc2ccccc21 (stereo not given) the results were Lassa entry inh inconclusive, FMDV inh 8.2%, MARV entry inh inconclusive, HCMV antiviral 11.9, HCV inh -27.2% and SARS PLP yeast 1.2%.
`CCCCN(CC)CCNC(=O)c1cc2c(=O)oc3ccc(C)cc3c2s1` gave Lassa entry inh 7.1%[46.1 µM], FMDV inh -19.8%, MARV entry inh 15.3%[46.1 µM] and HCMV antiviral 4.9.
For Cc1nc([N+](=O)[O-])c(C(=O)OCc2ccccc2Br)n1C the results were Lassa entry inh inconclusive, FMDV inh -19.3%, MARV entry inh -9.5%[46.1 µM], HCMV antiviral -35.2, HCV inh -10.1% and SARS PLP yeast -3.5%.
`Cc1ccc(CSCC(=O)NCc2ccco2)cc1` gave Lassa entry inh 1.41µM*, FMDV inh 3.5%, MARV entry inh -11.3%, HCMV antiviral -30.1, HCV inh 1.2% and SARS PLP yeast 2.0%.
Screening CCCNS(=O)(=O)c1ccc(OCC(=O)N2CCN(Cc3ccc4c(c3)OCO4)CC2)c(C)c1 returned Lassa entry inh inconclusive, FMDV inh -21.3%, MARV entry inh inconclusive, HCMV antiviral inconclusive, HCV inh 7.94µM* and SARS PLP yeast -0.2%.
Screening Cc1nc(NC(=O)CC(C)C)sc1-c1csc(Nc2ccc(Cl)cc2)n1 returned FMDV inh -21.5%, HCMV antiviral -21.6, HCV inh 7.08µM* and SARS PLP yeast 0.6%.
`O=C(c1cc(-c2ccc(Br)cc2)on1)N1CCOCC1` gave Lassa entry inh 2.51µM*, FMDV inh 20.7%, MARV entry inh inconclusive, HCMV antiviral -4.1, HCV inh -19.3% and SARS PLP yeast -0.9%.
`O=C(c1cccnc1)N1CC(=O)N2[C@@H](CO)[C@@H](c3ccc(Br)cc3)[C@@H]2C1` gave HCMV antiviral -11.9.
`O=P(N1CCCCCC1)(N1CCCCCC1)N1CC1` gave Lassa entry inh 6.8%, FMDV inh -11.4%, MARV entry inh inconclusive, HCMV antiviral -2.2 and HCV inh 13.1%.
Screening CCC(C)(C)NC(=O)c1ccc(S(=O)(=O)N(C)c2ccccc2OC)cc1 returned Lassa entry inh -19.2%, FMDV inh -16.9%, MARV entry inh -19.9%, HCMV antiviral 28.9 and HCV inh inconclusive.
COc1ccc(OC)c(S(=O)(=O)N(C)CC(=O)Nc2cc(Cl)ccc2OC)c1 was read as Lassa entry inh -2.3%, FMDV inh inconclusive, MARV entry inh -23.5%[46.1 µM], HCMV antiviral 5.2, HCV inh 11.2µM* and SARS PLP yeast -13.7%.
